Measured values taken from PubChem BioAssay (NCI).
About 83,000 compounds went through this panel and 20% of them were active in at least one assay; those are over-represented in the sample as a whole.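 A percent growth of 40 corresponds to 60% growth inhibition; 0 means no net growth; -100 means all cells died. Active threshold: below 10.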 Activity calls are given as the source filed them.

What was measured:
Assay in all cases: NCI-60 one-dose screen, 48 h (100 = growth as untreated, 0 = no growth, -100 = all killed)
Details in all cases: 10 µM unless noted
NCI-H23 lung = test system: NCI-H23 lung
NCI-H226 lung = test system: NCI-H226 lung
NCI-H322M lung = test system: NCI-H322M lung
HOP-62 NSCLC = test system: HOP-62 NSCLC
NCI-H460 lung = test system: NCI-H460 lung
HOP-92 NSCLC = test system: HOP-92 NSCLC
NCI-H522 lung = test system: NCI-H522 lung
A549/ATCC NSCLC = test system: A549/ATCC NSCLC
786-0 renal = test system: 786-0 renal
COLO 205 colon = test system: COLO 205 colon

Measured: growth

COc1ccc2nc(-c3ccc(Cl)cc3)cc(-c3nnc(SC/C(=N/O)c4ccccc4)o3)c2c1
inactive: NCI-H23 lung 26.1% | NCI-H226 lung 42.7% | NCI-H322M lung 67.9% | HOP-62 NSCLC 59.4% | NCI-H460 lung 29.6% | HOP-92 NSCLC 60.7% | NCI-H522 lung 45.7% | A549/ATCC NSCLC 37.3% | 786-0 renal 24.9% | COLO 205 colon 31.5%

O=C(Nc1cc(=O)[nH]c(=O)[nH]1)C(Cl)Cl
inactive: NCI-H23 lung 107% | NCI-H226 lung 102% | NCI-H322M lung 95.5% | HOP-62 NSCLC 106% | NCI-H460 lung 109% | HOP-92 NSCLC 98.8% | NCI-H522 lung 90.3% | A549/ATCC NSCLC 97.4% | 786-0 renal 107% | COLO 205 colon 122%

COc1ccc2oc(=O)cc(-c3nc4ccc(N)cc4[nH]3)c2c1
inactive: NCI-H23 lung 84% | NCI-H226 lung 72% | NCI-H322M lung 86.2% | HOP-62 NSCLC 70.8% | NCI-H460 lung 102% | HOP-92 NSCLC 80.2% | NCI-H522 lung 64.1% | A549/ATCC NSCLC 90% | 786-0 renal 96.8% | COLO 205 colon 84.9%

COc1ccc(-n2cc(-c3ccc(Cl)c(Cl)c3)[nH]c2=O)cc1OC
inactive: NCI-H23 lung 94.8% | NCI-H226 lung 97.5% | NCI-H322M lung 75.9% | HOP-62 NSCLC 97.3% | NCI-H460 lung 107% | HOP-92 NSCLC 75% | NCI-H522 lung 85.2% | A549/ATCC NSCLC 89.6% | 786-0 renal 59.5% | COLO 205 colon 109%

O=C(Nc1ccc2ncnc(Nc3ccc(F)c(Cl)c3)c2c1)c1ccccc1
inactive: NCI-H23 lung 74.6% | NCI-H226 lung 72.2% | NCI-H322M lung 27.2% | HOP-62 NSCLC 72.3% | NCI-H460 lung 30.4% | HOP-92 NSCLC 97.2% | NCI-H522 lung 55.6% | A549/ATCC NSCLC 50.4% | 786-0 renal 47.7% | COLO 205 colon 97.3%

CCOC(=O)C1CCN(S(=O)(=O)/N=C2/NC(=O)NC2=C(Cl)Cl)CC1
active: NCI-H460 lung 7.43% | HOP-92 NSCLC -73.9% | NCI-H522 lung -69.4% | 786-0 renal 3.63% | COLO 205 colon -69.6%
inactive: NCI-H23 lung 16.7% | NCI-H226 lung 118% | NCI-H322M lung 31.1% | HOP-62 NSCLC 20.2% | A549/ATCC NSCLC 21%

CNC(=O)c1cc(Oc2ccc3c(c2)sc2nc(-c4ccc(NC(C)=O)cc4)cn23)ccn1
inactive: NCI-H23 lung 60.1% | NCI-H226 lung 72.3% | NCI-H322M lung 69.6% | HOP-62 NSCLC 41.5% | NCI-H460 lung 49.8% | HOP-92 NSCLC 35.3% | NCI-H522 lung 28.4% | A549/ATCC NSCLC 59.6% | 786-0 renal 33.8% | COLO 205 colon 47%

CCOC(=O)C1=C(C)n2nc(CC#N)c(C#N)c2NC1c1ccc(Cl)cc1 (stereo not given)
inactive: NCI-H23 lung 86.3% | NCI-H226 lung 81.8% | NCI-H322M lung 91.7% | HOP-62 NSCLC 91.5% | NCI-H460 lung 105% | HOP-92 NSCLC 90% | NCI-H522 lung 95.4% | A549/ATCC NSCLC 104% | 786-0 renal 106% | COLO 205 colon 103%

O=C(Nc1cc(Br)ccn1)c1cc2cc(Nc3nc(-c4ccccc4)nc4ccccc34)ccc2oc1=O
inactive: NCI-H23 lung 98.6% | NCI-H226 lung 117% | NCI-H322M lung 111% | HOP-62 NSCLC 103% | NCI-H460 lung 106% | HOP-92 NSCLC 105% | NCI-H522 lung 95.2% | A549/ATCC NSCLC 104% | 786-0 renal 94.2% | COLO 205 colon 105%

CCC[S@@](=O)c1ccc2nc(NC(=O)OC)[nH]c2c1
inactive: NCI-H23 lung 93.3% | NCI-H226 lung 85.6% | NCI-H322M lung 96% | HOP-62 NSCLC 66.2% | NCI-H460 lung 99.5% | HOP-92 NSCLC 84% | NCI-H522 lung 59.9% | A549/ATCC NSCLC 65.7% | 786-0 renal 91.6% | COLO 205 colon 96.4%

Cc1c(Cl)cccc1NC(=O)c1sc2nc3c(cc2c1N)CCCCC3
inactive: NCI-H23 lung 48% | NCI-H226 lung 71.6% | NCI-H322M lung 49.8% | HOP-62 NSCLC 43.2% | NCI-H460 lung 16.4% | HOP-92 NSCLC 37.8% | NCI-H522 lung 10% | A549/ATCC NSCLC 34.5% | 786-0 renal 32.1%
active: COLO 205 colon 9.8%

Cc1ccc(C2=N[C@H]3CCC[C@@H]3N(c3ccccc3)C(C(Cl)Cl)=N2)cc1
inactive: NCI-H23 lung 95.5% | NCI-H226 lung 107% | NCI-H322M lung 93.3% | HOP-62 NSCLC 111% | NCI-H460 lung 110% | HOP-92 NSCLC 107% | NCI-H522 lung 93% | A549/ATCC NSCLC 98.4% | 786-0 renal 98.3% | COLO 205 colon 98.8%

CCN1CCN(Cc2ccc(NC(=O)c3cccc(C#Cc4cccc5[nH]nc(N)c45)c3)cc2C(F)(F)F)CC1
inactive: NCI-H226 lung 16.6%
active: NCI-H23 lung -42.9% | NCI-H322M lung -49.6% | HOP-62 NSCLC -76.4% | NCI-H460 lung -72.2% | HOP-92 NSCLC -62.7% | NCI-H522 lung -84.7% | A549/ATCC NSCLC -91.2% | 786-0 renal -81.6% | COLO 205 colon -76.2%

COc1cccc(C(=O)OCCn2nc3c4c(cccc42)C(=O)c2ccccc2-3)c1O
inactive: NCI-H23 lung 44.2% | NCI-H226 lung 79.9% | NCI-H322M lung 53.8% | HOP-62 NSCLC 39.5% | NCI-H460 lung 28.2% | HOP-92 NSCLC 62.1% | NCI-H522 lung 24.8% | A549/ATCC NSCLC 67.4% | 786-0 renal 72.3% | COLO 205 colon 107%

O=C(CCCC(=O)Nc1ccc(-n2nnc3cc(Cl)c(Cl)cc32)cc1)Nc1ccc(-n2nnc3cc(Cl)c(Cl)cc32)cc1
inactive: NCI-H23 lung 40.2% | NCI-H226 lung 49.9% | NCI-H322M lung 59.9% | HOP-62 NSCLC 28% | NCI-H460 lung 14.9% | HOP-92 NSCLC 77.6% | NCI-H522 lung 37.4% | A549/ATCC NSCLC 34% | 786-0 renal 49.6% | COLO 205 colon 72.2%

O=c1c2ccccc2n(CC(O)CN2CCCC2)c2c(Br)cccc12 (stereo not given)
inactive: NCI-H23 lung 131% | NCI-H226 lung 122% | NCI-H322M lung 110% | HOP-62 NSCLC 100% | NCI-H460 lung 106% | HOP-92 NSCLC 90.2% | NCI-H522 lung 101% | A549/ATCC NSCLC 87% | 786-0 renal 98.8% | COLO 205 colon 82.4%

O=C1Nc2ccc(Cl)cc2/C1=N/c1nc(-c2ccc(Cl)cc2)cs1
active: NCI-H23 lung 7.9% | HOP-62 NSCLC -5.13% | NCI-H460 lung -10.2% | HOP-92 NSCLC -13.1% | NCI-H522 lung -12.8% | A549/ATCC NSCLC 7.91% | 786-0 renal -16.2% | COLO 205 colon -51.6%
inactive: NCI-H226 lung 36.9% | NCI-H322M lung 48.9%

C=C1C(=O)O[C@H]2[C@H]1CC/C(COC(=O)N1CCC[C@H]1C(=O)Nc1ccc(OC)c(C(N)=O)c1O)=C\CC[C@@]1(C)O[C@@H]21
active: HOP-92 NSCLC -11.2% | NCI-H522 lung -28.1% | COLO 205 colon -25.7%
inactive: NCI-H23 lung 79.5% | NCI-H226 lung 52.8% | NCI-H322M lung 90.6% | HOP-62 NSCLC 88.6% | NCI-H460 lung 73.9% | A549/ATCC NSCLC 75.4% | 786-0 renal 41.4%

C=C(C)[C@@H]1CC[C@]2(C(=O)O)CC[C@]3(C)[C@H](CC[C@@H]4[C@@]5(C)C[C@@H](CC#Cc6ccccc6C)C(=O)C(C)(C)[C@@H]5CC[C@]43C)[C@@H]12
active: NCI-H522 lung -4.68% | COLO 205 colon -7.56%
inactive: NCI-H23 lung 18.2% | NCI-H226 lung 23.7% | NCI-H322M lung 36.4% | HOP-62 NSCLC 32.5% | NCI-H460 lung 16% | HOP-92 NSCLC 38.1% | A549/ATCC NSCLC 26.7% | 786-0 renal 34.4%

COCCOCCOCc1n(Cc2ccc3ccccc3n2)c2ccccc2[n+]1Cc1ccc2ccccc2n1
inactive: NCI-H23 lung 12.7% | NCI-H226 lung 37.9% | NCI-H322M lung 47.4% | HOP-62 NSCLC 20.8% | NCI-H460 lung 16.5% | A549/ATCC NSCLC 39.4% | 786-0 renal 77.8%
active: HOP-92 NSCLC -22.1% | NCI-H522 lung -1.7% | COLO 205 colon -31.4%

C#CC[C@@H]1C[C@]2(C)[C@H]3CC[C@@H]4[C@H]5[C@H](C(=C)C)CC[C@]5(C(=O)O)CC[C@@]4(C)[C@]3(C)CC[C@H]2C(C)(C)[C@H]1O
active: HOP-92 NSCLC -6.27% | 786-0 renal -1.51%
inactive: NCI-H23 lung 47.9% | NCI-H226 lung 29.1% | NCI-H322M lung 67.5% | HOP-62 NSCLC 59% | NCI-H460 lung 10.4% | NCI-H522 lung 61.8% | A549/ATCC NSCLC 16.9% | COLO 205 colon 83.2%

Nc1ccccc1NS(=O)(=O)c1ccc(Cl)cc1
inactive: NCI-H23 lung 94.5% | NCI-H226 lung 103% | NCI-H322M lung 81.9% | HOP-62 NSCLC 106% | NCI-H460 lung 104% | HOP-92 NSCLC 78.8% | NCI-H522 lung 85.2% | A549/ATCC NSCLC 107% | 786-0 renal 98% | COLO 205 colon 104%

CCn1cc(C(=O)O)c(=O)c2cc(F)c(N3CCN(CC(=O)Nc4ccc(/C(C)=N/OC)cc4)CC3)cc21
inactive: NCI-H23 lung 90.6% | NCI-H226 lung 97.9% | NCI-H322M lung 80.2% | HOP-62 NSCLC 88.8% | NCI-H460 lung 104% | HOP-92 NSCLC 84.8% | NCI-H522 lung 84.8% | A549/ATCC NSCLC 95.8% | 786-0 renal 91.7% | COLO 205 colon 102%

C#Cc1ccccc1NC(=O)c1sc2nc3c(cc2c1N)CCCCC3
inactive: NCI-H23 lung 88% | NCI-H226 lung 88.3% | NCI-H322M lung 101% | HOP-62 NSCLC 99.5% | NCI-H460 lung 104% | HOP-92 NSCLC 93.2% | NCI-H522 lung 71.5% | A549/ATCC NSCLC 99.2% | 786-0 renal 123% | COLO 205 colon 105%

O=S(=O)(O)c1ccc(N=NSc2ccc3ccccc3c2)cc1
inactive: NCI-H23 lung 93.4% | NCI-H226 lung 106% | NCI-H322M lung 92.8% | HOP-62 NSCLC 108% | NCI-H460 lung 98.1% | HOP-92 NSCLC 86.4% | NCI-H522 lung 97% | A549/ATCC NSCLC 100% | 786-0 renal 102% | COLO 205 colon 108%

COc1ccc2c(c1)Oc1nc(N)c(C#N)c(N)c1C2Sc1ccc(O)cc1 (stereo not given)
inactive: NCI-H23 lung 93% | NCI-H226 lung 94.5% | NCI-H322M lung 100% | HOP-62 NSCLC 94.5% | NCI-H460 lung 104% | HOP-92 NSCLC 92.4% | A549/ATCC NSCLC 98.4% | 786-0 renal 106% | COLO 205 colon 79.7%
active: NCI-H522 lung -37.8%
